# Data from the supplement of paper PMC4206461.
# A number with no mark means an inactive call.
# What was measured:
# [1] = tested on: Pseudomonas aeruginosa PA14 dppA1-A5 penta mutant + pBBR5.DppA1 (PA14_58350); test: respiration area under curve with compound as sole nitrogen source, 24 h (OmniLog AUC (arbitrary units)); higher = more respiration / better utilisation as nitrogen source, active = 2000 or more
# Procedure: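 Biolog Phenotype MicroArray plates PM6-PM8: each di/tripeptide is the sole nitrogen source. Tetrazolium reduction was read in the OmniLog for 24 h at 37°C and summarised as area under the respiration curve (arbitrary units). Values below 2000 count as no respiration. Strain is the SBP penta mutant complemented with DppA1 on a plasmid under its native promoter. Lys/His/Cys peptides are excluded.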
# [2] = tested on: Pseudomonas aeruginosa PA14 wild type; test: as above
# Procedure: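 Biolog Phenotype MicroArray plates PM6-PM8: each di/tripeptide is the sole nitrogen source (IF-0 medium with succinate/ferric citrate and dye mix A). Tetrazolium reduction was read in the OmniLog every 15 min for 24 h at 37°C and summarised as area under the respiration curve (arbitrary units). The paper counts values below 2000 as no respiration and above 8000 as solid respiration. Replicate datasets are averaged.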
# [3] = tested on: Pseudomonas aeruginosa PA14 dppBCDF deletion mutant; test: respiration area under curve with compound as sole nitrogen source, 24 h (OmniLog AUC (arbitrary units)); higher = more respiration / better utilisation as nitrogen source, active = 2000 or more; extreme values may be limits of the assay
# Procedure: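 Biolog Phenotype MicroArray plates PM6-PM8: each di/tripeptide is the sole nitrogen source. Tetrazolium reduction was read in the OmniLog every 15 min for 24 h at 37°C and summarised as area under the respiration curve (arbitrary units). Values below 2000 count as no respiration. Strain is the dipeptide ABC transporter deletion mutant.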
SMILES,respiration area under curve [1],respiration area under curve [2],respiration area under curve [3]
CC(C)CC(N)C(=O)NC(Cc1c[nH]c2ccccc12)C(=O)O (stereo unspecified) (plate: PM7),8370 (active),8750 (active),7610 (active)
CC[C@H](C)[C@H](NC(=O)[C@H](C)N)C(=O)O (plate: PM8),7110 (active),9130 (active),1150
CC[C@H](C)[C@H](NC(=O)[C@@H](N)CC(C)C)C(=O)O (plate: PM6),3910 (active),–,3260 (active)
O=C(O)CC[C@H](NC(=O)[C@@H]1CCCN1)C(=O)O (plate: PM8),5380 (active),7660 (active),0
CC(C)[C@H](NC(=O)[C@@H](N)Cc1c[nH]c2ccccc12)C(=O)O (plate: PM8),1060,3080 (active),0
N[C@@H](Cc1ccc(O)cc1)C(=O)N[C@@H](CCC(=O)O)C(=O)O (plate: PM7),4690 (active),–,277
C[C@H](NC(=O)[C@@H](N)[C@@H](C)O)C(=O)O (plate: PM7),8470 (active),–,3130 (active)
NC(=O)CC[C@H](NC(=O)[C@@H]1CCCN1)C(=O)O (plate: PM7),9270 (active),9790 (active),1860
CC(C)[C@H](NC(=O)[C@H](C)N)C(=O)O (plate: PM8),7610 (active),–,700
N[C@@H](CC(=O)O)C(=O)N[C@@H](Cc1ccccc1)C(=O)O (plate: PM6),1720,3070 (active),15.5
N[C@@H](CO)C(=O)N[C@@H](CO)C(=O)O (plate: PM7),6490 (active),–,988
NC(CO)C(=O)NC(CCC(=O)O)C(=O)O (stereo unspecified) (plate: PM8),3950 (active),5470 (active),0
C[C@@H](NC(=O)CN)C(=O)O (plate: PM8),3490 (active),5060 (active),0
N[C@@H](CCC(=O)O)C(=O)N[C@@H](Cc1c[nH]c2ccccc12)C(=O)O (plate: PM6),1820,2740 (active),728
N[C@@H](Cc1ccccc1)C(=O)N[C@@H](CO)C(=O)O (plate: PM7),6540 (active),–,1830
CC(C)C[C@H](NC(=O)[C@@H](N)CCCN=C(N)N)C(=O)O (plate: PM6),7900 (active),9430 (active),8090 (active)
N[C@@H](CO)C(=O)N1CCC[C@H]1C(=O)O (plate: PM7),12700 (active),–,0
CC(C)[C@H](N)C(=O)N1CCC[C@H]1C(=O)O (plate: PM8),10300 (active),12700 (active),0
CC(C)C[C@H](NC(=O)[C@@H](N)Cc1c[nH]c2ccccc12)C(=O)O (plate: PM7),3710 (active),–,1830
CSCC[C@H](N)C(=O)N[C@@H](CC(C)C)C(=O)O (plate: PM7),1540,2580 (active),247
N[C@@H](Cc1c[nH]c2ccccc12)C(=O)N[C@@H](CO)C(=O)O (plate: PM7),2890 (active),–,106
C[C@H](NC(=O)CN)C(=O)O (plate: PM6),2380 (active),4610 (active),48.2
CC(C)[C@H](NC(=O)[C@@H](N)CO)C(=O)O (plate: PM7),6730 (active),8700 (active),3050 (active)
N[C@@H](Cc1c[nH]c2ccccc12)C(=O)N[C@@H](CCC(=O)O)C(=O)O (plate: PM7),1070,–,0
CC[C@H](C)[C@H](NC(=O)CNC(=O)CN)C(=O)O (plate: PM8),2430 (active),10400 (active),1
O=C(O)CC(NC(=O)C1CCCN1)C(=O)O (stereo unspecified) (plate: PM7),2970 (active),4460 (active),0
C[C@H](NC(=O)[C@@H]1CCCN1)C(=O)O (plate: PM7),6110 (active),–,103
N[C@@H](Cc1ccc(O)cc1)C(=O)N[C@@H](Cc1ccc(O)cc1)C(=O)O (plate: PM7),6170 (active),7080 (active),4900 (active)
C[C@H](NC(=O)[C@@H](N)Cc1ccc(O)cc1)C(=O)O (plate: PM7),10300 (active),11200 (active),8840 (active)
